Experimental data taken from the supplement of paper PMC11417369.
In all, about 25,000 sequences were measured (“ln(normalized median fluorescence intensity)”: median about 9.7, highest 2% from about 11 on). The full list was thinned out, with the highest values kept by preference.

What follows are sequences tested on PfAP2-HC AP2 domain (GST-tagged) (assay: gcPBM binding intensity (ln(normalized median fluorescence intensity)); higher = stronger DNA binding).
Summary of the method: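 Using an Agilent 4 × 180k array, primer-extended double-stranded 36-bp intergenic genomic probes and negative controls were exposed for 1 h to GST-fused P. falciparum DNA-binding domains expressed in E. coli. Binding was carried out in 1× PBS with 1% milk, 0.2 mg/ml BSA, 0.5% salmon testes DNA and 0.03% Triton X-100, and protein was detected with Alexa488 anti-GST antibody and a 488 nm scan. Binding intensity is the highest Masliner-normalised natural-log median intensity across replicate spots of either probe orientation.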

Sequence	gcPBM binding intensity (ln)
AAAGAAAGAAAGAATACACACACACCGATATATATA [CACACA_site9246]	10.3
CATATATACCTATATACACACATATAGATTTATATA [CACACA_site6451]	9.78
GATACAGATGGACACACACACATACATAAATACATA [CACACA_site5833]	11.3
TATTCCCCCCAACACACACACACACCGACATACCAC [CACACA_site8723]	11.5
CTATAATAATAAAGTGAACACACACCGATAATATAT [CACACA_site9377]	10.1
AAAAAAAAAAAAAACACACACACACCCATAAATATA [CACACA_site151]	11.2
AGGTGATTAATATATACACACATACATATATATATA [CACACA_site8913]	10
TACAATTTAAAACACACACACAATAATACATATATA [CACACA_site1251]	11
TTTCTTTTTTCTGTTATTATTATAAAACGATATTTA [TGCATGCA_negctrl_site167]	9.58
ACATCAAGCAGACACACACACACACGCACACGCACA [CACACA_site6309]	11.2
TATTTATGCACGCGTGCACACACATATGAAAAAAGG [CACACA_site9090]	9.87
ACCATATAAATAAACACACACACACCGATATATATA [CACACA_site5310]	10.6
TTTTGTTGTATGATAATTCTTTTATCAATATGTCTT [TGCATGCA_negctrl_site567]	9.63
TATAACTTTTTTAATACACACAAATATTTATTTATA [CACACA_site7425]	9.61
TATATACACATATATAAACACACAAAAAAAAAAAAA [CACACA_site8626]	9.82
TATTTATAAAAAAATACATGCATTTTTTTTTTTTTT [TGCATGCA_site65]	9.36
AAACTATTCACTATAATACATTAGAAGTGAATAAAA [TGCATGCA_negctrl_site498]	9.64
TTTAAATAAAAATGGAGTACTCTAAAAAAAAAAAAA [XGTACX_site1233]	9.37
AAAATTTAATATAATGCACACATAAAAAAAAATTCA [CACACA_site8640]	9.77
ATAAAACAAAAATATAAACACACATACATTGGTTTT [CACACA_site8809]	10.1
TTATTAAGTAAATCACATTTAATTTTTTTTTTTTTT [CACACA_negctrl_site1280]	9.27
AGAAAGAAAGAATACACACACACATATATAAATATC [CACACA_site7716]	10.4
AAAAAGGATAAACACACACACACACCGATATATATA [CACACA_site8206]	11

Sequence	gcPBM binding intensity (ln)
AATAAATTTAGACACACACACACATATAAATAAATA [CACACA_site6531]	11.1
CATATACACCAACACACACACACACCCACAAAAAAA [CACACA_site496]	11.3
AAAAAAAAAAAAAAAACACACATACCCATATATTTT [CACACA_site6013]	9.85
TAAATATATAAATACACACACACCAAAGCAATAGAT [CACACA_site5605]	10.5
TATTTAACACCTTATACACACTTTCTTCCTTTTTTA [CACACA_site4590]	10.1
TACAAATATGGACACACACACATATATATATATATA [CACACA_site4488]	11.3
TTAAATAAAATAAAAACATGCACACTTTATTTTTTT [TGCATGCA_site719]	9.74
AAAAAAAACAGACACACACACATAAATATAAATAAA [CACACA_site6214]	10.5
ATCAAGCACCAACACACACACACACCCCCACCCACA [CACACA_site370]	11.3
ATAAATATATTTCACGCACACACACCCCAAATAAAT [CACACA_site9272]	10.4
CATACACCCATACATACACACATACATATATATATA [CACACA_site8591]	9.98
AAAGGATGTAATATAAACATATATATGTATATATAT [TGCATGCA_negctrl_site347]	9.79
TGTGCCCAAAATTATGCACACACCTAAAATTAATTT [CACACA_site2914]	9.85
TTAAAAATAAAAAATACACACTCTAGTCCATGTAAC [CACACA_site3640]	10.1
TAAATATATAAATACACACACATACACAAAAAAAAA [CACACA_site5890]	10.9
TTTTAATATTTTAAGAGTACAGAAATATATAATATG [XGTACX_site4955]	9.33
TAACAATATCTAGATACACACACATATCTCTCAATC [CACACA_site8122]	10.4
GTAATATGTATCCATACACACATACAGTTTATTTGC [CACACA_site6540]	9.96
TGAATATTTCTATATACACACATATATATATATATA [CACACA_site3451]	9.74
AAAAAGAAAATATATACACACCAAAAAAAAAAAAAA [CACACA_site5698]	9.75
TGGGAATAAAAACACACACACACACCGATATATATA [CACACA_site5875]	11.3
ACTTTTTAATATTTTAGTACACAGTAATTCTTACTA [XGTACX_site1425]	9.75
GGTATATTAAAATAGGTGCATAAAACTAAGAGAAAA [GTGCAC_site9781]	9.73

Sequence	gcPBM binding intensity (ln)
AAAAAATAAATAAACATAAATAAATAAATAAATATA [XGTACX_negctrl_site340]	9.73
AACAGACAGAAACACACACACATATATATATATATA [CACACA_site3394]	10.8
TAACTTGAATGGATATGTACATATATATATATATAT [XGTACX_site5990]	10
AAATTTATGAACCTAGTGCAGAAATTAAAAAGATGA [GTGCAC_site9396]	9.54
ACTTGTAAGAAACACACACACACACCGATATATATA [CACACA_site4594]	11.2
AAAAAACACGGACACACACACATATACATACATACA [CACACA_site5470]	10.6
AATATTTATAAATTTACACACACACCCGTGAACATA [CACACA_site1910]	10.2
ACACAAAAAATAAAAATATATATATATTATATATAT [CACACA_negctrl_site1489]	9.75
AAAAATAAAGAAACAGGTACGCATATATTAAGATAT [XGTACX_site8097]	9.98
ATATAATGAATTATTAGAAAATAAAATGAATAAAGT [CACACA_negctrl_site690]	9.87
TTTTACTAAATATATACACACATTATACAGATATAT [CACACA_site5765]	9.86
TAAATAAATAAAAAAACACACATATAAATATAAATA [CACACA_site7815]	9.93
AATAAAAAAGAATATACACACATAAATATAAAATAT [CACACA_site683]	10
ATTTTAATATAAAATACACACTACTATTATAAATAT [CACACA_site4917]	9.64
TATATATATAAATACACACACACACCCCAAAGCGTA [CACACA_site4211]	10.6
AAAATATAATATATTACACACATATATTTTATAAGT [CACACA_site668]	9.82
TATTACATACCTTATTGTACAAATTATATATTAAAG [XGTACX_site7334]	9.54
TATATAAACACGTACACACACATATCTGTATTTATA [CACACA_site5858]	10.4
CAACAAAATAAACACACACACACAAACACAAAAAAA [CACACA_site5806]	11.4
AAAAAAAAAAGAAACACACACATATAGATTTATAAC [CACACA_site6927]	10.9
TTTTTTTTTATAGCTAAACACACATAAGAATATATG [CACACA_site8282]	9.61
ATATAAAAAAATAATAAATAAATAAAAAGATTTCTT [XGTACX_negctrl_site110]	9.65
AAAAAAAAAAATATAACACACAACAAAAAAATATAT [CACACA_site1753]	10.4

Sequence	gcPBM binding intensity (ln)
GTAAAAAAAGAGCACACACACAAAAACACCCACAAA [CACACA_site1292]	10.9
TTTTTATAATGATACATATATTATTTTATTCTTAAT [CACACA_negctrl_site124]	9.54
AAAAAAAAACAAAAAAGTACAAAATAAAAATACGTT [XGTACX_site4566]	9.75
ATACAATAATATAAATGTACAAATTATATCTTAATT [XGTACX_site6004]	9.62
ATTTGGCATGGACACACACACACACCGACAGACATA [CACACA_site4491]	11.4
TATAATAAAATATGTACACACATACAGACATATATA [CACACA_site6693]	9.99
GGAATAACCAGACACACACACACATATATATATATA [CACACA_site3541]	10.9
CCACACTTAAAATACACACACACCAAAAAAAAAAAA [CACACA_site2709]	11.3
AAATATTTATAGGTTTGTACTTATAAATAAAAAAAA [XGTACX_site7360]	9.5
AATATTAAAAACAAAACACACAAAAAAAAATAAACT [CACACA_site6470]	10.2
GATAACATAATATGTTGTACATAAAAATTTTTATCA [XGTACX_site1969]	9.62
TACACGCATAAACACACACACACACCCATATATATA [CACACA_site8114]	11.3
AGTATACATATATATACACACATATATATATATATA [CACACA_site300]	9.8
AAAATATATATTAACACACACACAAAAAAAAAAAAA [CACACA_site1325]	11.2
CGTGGGAGCGGACACACACACACACCCATATATATA [CACACA_site4340]	10.4
CATATAAATAAACACACACACACATATATATATATA [CACACA_site5309]	10.5
CATACACAAGAAAATTCACACACACCCATATATATA [CACACA_site9288]	11.3
TATATATAAAAAACATGTACACAAATTTACATACAT [XGTACX_site4777]	9.79
ATCAACATTATGTTTAGTACTTAGTGAATTGTTAAT [XGTACX_site4913]	9.65
TGCACCCACCAACACACACACAACTAAAAAATAATG [CACACA_site2566]	10.5
AAGGATCACGCACAAACACACATATTTATATTTATA [CACACA_site6405]	9.95
